High-throughput results deposited in PubChem by National Center for Advancing Translational Sciences (NCATS).
A selection: hits, their analogues and other compounds. The true share with any hit is near 3.6%.
Epigenetic derep = epigenetic control regulation, reporter derepression | murine LDR cells, GFP reporter derepression, 30 h | Potency, µM (titrated, usually from 53.9 µM), for the others: at the highest dose GFP activation, actives largely listed as activators | 280,000 tested, 0.2% active | AID 1865; note: % of control where 0% means no effect; nearly all actives have a fitted effect of over 60% in size
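Murine LDR cells bearing a silenced CMV-driven GFP reporter were exposed to compound for 30 h at 37 C. After PBS washes, GFP-positive cells (20-120 um objects) counted by laser-scanning microplate cytometry.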
Sfp PPTase inh = inhibitors of Bacillus subtilis Sfp phosphopantetheinyl transferase; Potency, µM, inactives show largest response in the series, negative = inhibition, most hits filed as inhibitors; 310,000 tested, 3.5% active; Biochemical Sfp PPTase activity, qHTS; Q9F4F7;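 note: the enzyme is Sfp with the accession as filed and its product quenches rhodamine fluorescence; 0% = enzyme reaction without inhibitor and -100% = no enzyme wells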
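Sfp 15 nM + cpd, 15 min RT; start w/ rhodamine-CoA 5 uM, BHQ-2-YbbR 12.5 uM (final); 50 mM Hepes pH 7.6, 10 mM MgCl2, 0.01% NP-40, 0.01% BSA; read 525/598 nm at 0 and 30 min.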
NPSR antagonist = blocks cAMP signaling of the human neuropeptide S receptor; 220,000 tested, 1% active; Q6W5P4; Potency, µM (titrated, usually from 38.3 µM), inactives show at the top dose activity change, negative = inhibition, usual class: inhibitors; CHO-NPSR cells, cAMP TR-FRET, antagonist mode; note: % is set by controls: 0 for no effect and ±100 for the full control effect; nearly all actives have a fitted effect of over 50% in size
Target sequence (Q6W5P4 whole entry, looked up): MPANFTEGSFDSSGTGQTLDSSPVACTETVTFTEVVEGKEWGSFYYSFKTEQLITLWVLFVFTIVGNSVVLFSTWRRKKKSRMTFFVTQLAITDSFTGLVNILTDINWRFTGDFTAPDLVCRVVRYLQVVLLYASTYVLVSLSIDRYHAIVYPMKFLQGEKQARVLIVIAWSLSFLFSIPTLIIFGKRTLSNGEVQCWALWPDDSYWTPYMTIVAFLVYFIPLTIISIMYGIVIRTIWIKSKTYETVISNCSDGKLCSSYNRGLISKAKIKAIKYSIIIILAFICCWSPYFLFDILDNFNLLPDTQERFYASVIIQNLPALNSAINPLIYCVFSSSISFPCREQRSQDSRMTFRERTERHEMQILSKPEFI
KAT2A inh = blocks human GCN5L2 histone acetyltransferase. GCN5L2 HAT assay, ThioGlo1 CoA-SH fluorescence. 390,000 tested, 0.21% active. Q92830. Potency, µM (titrated, usually from 58.9 µM), without a hit: top-dose activity change, negative = inhibition, actives largely listed as inhibitors. AID 504327; note: % is set by controls: 0 for no effect and ±100 for the full control effect
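Fluorescence readout, Ex340nm/Em540nm: ThioGlo1 (50uM final) reacts with free CoA thiol released as 20nM GCN5L2 acetylates H3(1-25) peptide (75uM) using acetyl-CoA (70uM). Compound and enzyme sat 15 min beforehand; 20 min room-temperature reaction.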
JMJD2E inh = blocks human JMJD2E demethylase activity. B2RXH2. JMJD2E catalytic domain, FDH-coupled NADH fluorescence (FDH is formaldehyde dehydrogenase). Potency, µM (series often up to 57.1 µM), inactives show at the top dose activity change, negative = inhibition, actives largely listed as inhibitors. 230,000 tested, 1.6% active. AID 2147; active = well fitted inhibition curve with a large enough effect, not every such curve was filed as active; inconclusive = small, poorly fitted or top-dose-only effect, or another doubt; inactive = no such curve, though single readings can be large or run the other way;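 note: 0% = wells with enzyme and -100% = buffer wells without enzyme; nearly all actives have a fitted effect of over 50% in size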
IMPase Li inh = IMPase inhibition in cells with lithium potentiation | 210,000 tested, 0.35% active | AID 1457 | Potency, µM (doses to about 59.4 µM), inactives show at the highest dose activity, negative = IMPase inhibition, actives largely listed as inhibitors | CHO-M1 cells, IP1 TR-FRET (IP-One), carbachol + lithium;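 note: IP1 builds up when IMPase is blocked and the TR-FRET signal falls; plate controls were basal vehicle for no effect and high inhibitor control for full effect; nearly all actives have a fitted effect of over 50% in size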
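CHO-M1, 2000 cells/well, 16–30 h culture; cpd + low Li+, 30 min 37C; lysis with d2-IP1/Eu-anti-IP1 Ab, 10 min RT; TR-FRET 665/620 ratio and 620 channel; AC50 via Hill.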
Active calls of the source: *; ? = inconclusive; nt = no result shown; [ ] = remark or other dose. Unless noted, calls come from the whole dose curve; as a rule, active = well fitted curve in the direction sought with a large enough effect; inconclusive = small, poorly fitted or top-dose-only effect, or another doubt; inactive = no such curve, though single readings can be large; an effect the other way counts as inactive or inconclusive. Potency is the fitted concentration of half-maximal effect.

SMILES	Epigenetic derep	Sfp PPTase inh	NPSR antagonist	KAT2A inh	JMJD2E inh	IMPase Li inh
NC(=O)c1sc2nc(-c3cccnc3)ccc2c1N	-4%	?	-15%	-7%	-7%	nt
O=C(O)[C@@H]1CCCN1Cc1c[nH]c2ccccc12	nt	nt	nt	nt	nt	-4%
Cc1[nH]c2ccccc2c1/C=N/NC(N)=S	11%	-5%	-22%	-7%	-6%	nt
Cc1cccc(/C=C(\c2nc3ccccc3[nH]2)S(=O)(=O)c2ccccc2)c1	-1%	-8%	7.9µM*	-7%	-6%	-8%
CCCN(CCC)C1CC(=O)N(Cc2ccccc2)C1=O (centres undefined)	2%	?	-10%[46.1 µM]	0%	-7%	31%[38.3 µM]
CCOC(=O)C(=Cc1cc(=O)c(OC)co1)C(=O)OCC	3%	6.3µM*	?	-1%	-8%	15%
C/C=C\C1=C(CO)C(=O)C2O[C@]2(CC=C(C)C)C1=O (some centres undefined)	1%[10.1 µM]	-9%	nt	nt	nt	nt
COC(=O)C[C@H](NC(=O)[C@H](C)NC(=O)[C@@H](NC(=O)OCc1ccccc1)C(C)C)C(=O)CF	3%	29%	nt	-11%	nt	-7%
Cc1ccc(CC(Cc2nc3ccccc3[nH]2)c2nc3ccccc3[nH]2)cc1 (centres undefined)	0%	20%	nt	nt	7%	-2%
CCCOc1ccc(-c2nc(SCc3ccccc3)[nH]c(=O)c2C#N)cc1OC	nt	2%	nt	-1%	nt	nt
Cc1ccc(C(=O)c2sc3nsc(C)c3c2N)cc1	-4%	-6%	?	-16%	0%	73%[38.3 µM]
O=C(CCN1CCCC1Cc1ccccc1)c1ccc2c(c1)OCCO2 (centres undefined)	1%	50µM*	?	nt	-10%	9%[38.3 µM]
Nc1ccccc1SCc1ccccc1Cl	0%	20µM*	9%	-7%	3%	nt
CCCCc1ccc(C2C(C#N)=C(N)SC(N)=C2C#N)s1	4%	56µM*	-5%[46.1 µM]	?	-29%	-22%[38.3 µM]
Cc1cc(/C=N/n2cnnc2)c(C)n1-c1ccc(OCc2ccc(Cl)cc2)cc1	5%	45µM*	10µM*	-4%	?	9%[38.3 µM]
BrC(=C\c1ccccc1)/C=N/N1CCN(c2ccccn2)CC1	22µM*	-24%	-7%[46.1 µM]	-10%	?	26%[38.3 µM]
COc1cccc(-c2ccc(C#N)c(SCC(=O)NCCc3cccc(Cl)c3)n2)c1	5%	20%	-5%[46.1 µM]	-7%	?	11µM*
C/C=C(\C=C\[C@@H](C)C/C=C/CC/C=C/C=C\C[C@@H](OC)/C(C)=C\C=C(C)C)CC(=O)O	nt	1%	nt	-1%	nt	nt
Cc1ccc(-c2cc(-c3ccc(C)o3)nc(N)c2C#N)cc1	?	13µM*	?	?	?	-5%[38.3 µM]
O=C(O)[C@@H]1CN[C@@H](C(=O)O)C1	3%	-22%	nt	-9%	nt	-2%
COc1ccccc1NC(=O)CN1CCCCC1	0%	19%	-9%[46.1 µM]	-3%	8%	17%[38.3 µM]
C=CCc1ccccc1OCC(O)CN1CCN(CCN2C(=O)c3cccc4cccc(c34)C2=O)CC1 (centres undefined)	-1%	5.6µM*	7%	-9%	?	20%
COc1ccc(CCn2c(SCC(=O)Nc3cc(C)on3)nc3ccccc3c2=O)cc1OC	-1%	10%	-1%[46.1 µM]	-5%	2%	-8%[38.3 µM]
N#CCCN1CCN(C(=S)c2ccc(-c3ccc(Cl)cc3)o2)CC1	-2%	20µM*	-10%[46.1 µM]	-25%	13µM*	-13%[38.3 µM]
CSCCC1(C(=O)O)NC(c2ccccc2O)C2C(=O)N(C(C)C)C(=O)C21 (centres undefined)	-3%	79µM*	1%[46.1 µM]	-2%	-11%	-7%[38.3 µM]
Cc1ccn2c(Nc3ccc4c(c3)OCCO4)c(-c3ccc(N(C)C)cc3)nc2c1	1%	nt	nt	-7%	nt	nt
CC(OC(=O)c1ccc2ccccc2c1)C(=O)N(C)Cc1ccccc1 (centres undefined)	nt	nt	nt	-3%	nt	nt
COc1ccc(S(=O)(=O)c2cc(NS(=O)(=O)c3ccc(Cl)cc3)c(C)c(C)c2O)cc1	5%	nt	nt	4%	nt	nt
Cc1nc(-c2ccccc2)sc1-c1n[nH]c(=S)n1C	-1%	2%	-18%[46.1 µM]	-10%	?	-5%[38.3 µM]
CCN(CC)C(=O)c1cc(Cl)ccn1	-1%	45µM*	6%	-4%	-5%	13%
